The values that follow come from PubChem BioAssay.

Values without a mark were called inactive.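 The calls were made as follows: active = inhibition at or above 50% relative to wild type and mutant plate controls; inactive = inhibition below 50%.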

A short description of the test: loss of swimming-algae plug formation – whole organism, Chlamydomonas reinhardtii, WT vs cilia-less mutant, absorbance, 96-well, primary screen (AID 463189).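 Also: 0% = wild type cc124 cells in DMSO and 100% = ciliumless bld1 mutant cells.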 The note with it: Chlamydomonas reinhardtii gravitaxis, OD600 absorbance, 2 days; at 10 µM; hits give high values.
For `C[C@H]1O[C@@H](n2cc(F)c(=O)[nH]c2=O)[C@H](O)[C@@H]1O`, the inhibition is 2.48%.
Take `O=C1N(c2ccccc2)c2ccccc2C1(Cc1ccncc1)Cc1ccncc1`: the inhibition is -3.34%.
For the compound `C[N+](C)(C)CCOC(=O)CCC(=O)OCC[N+](C)(C)C`, the inhibition was -7.41%.
Regarding `CCn1c(=O)c2[nH]c(-c3ccccc3)nc2n(CC)c1=O`, the inhibition was -1.12%.
Next, `CC(=O)O[C@H]1CC2(C)[C@@H](C[C@@H](O)[C@H]3[C@@]4(C)CC[C@@H](O)[C@@H](C)[C@@H]4CC[C@@]32C)C1=C(CCC=C(C)C)C(=O)O` (stereo not given in full): 1.57%.
`N[C@H](C(=O)O)[C@H]1C[C@@H]1C(=O)O`: the inhibition is 2.25%.
Next, `Cc1nc2c(OCc3ccccc3)cccn2c1CC#N`: 3.47%; `Oc1ccc(-c2nc(-c3ccc(F)cc3)c(-c3ccncc3)[nH]2)cc1`: 7.36%.
As for `[Li+]`, the inhibition is -0.162%.
`CCCCC[C@H](CC(=O)NO)C(=O)N[C@H](C(=O)N1CCC[C@H]1CO)C(C)C`: the inhibition is -2.25%.
In the case of `CCCCNc1ccc(C(=O)OCCN(C)C)cc1`, the inhibition is 8.43%.
Turning to `CN1CCc2ccccc2Cc2[nH]c3ccccc3c2CC1`, the inhibition was 10.8%.
Take `CNC(=O)[C@H]1O[C@@H](n2cnc3c(N)ncnc32)C(O)[C@H]1O` (stereo not given in full): the inhibition was 1.69%.
Consider `O=C(O)CCCCCC[C@H]1C(=O)NC(=O)N1CC[C@@H](O)C1CCCCC1`, for which the inhibition is -0.469%.
For `N[C@@H](Cc1c[nH]c2ccccc12)C(=O)O`, the inhibition is 5.27%.
For `CC(CN(C)C)CN1c2ccccc2CCc2ccccc21` (stereo not given), the inhibition was 1.33%.
Regarding `CC(C)NC[C@@H](O)c1ccc(O)c(O)c1`, the inhibition was 3.12%.
As for `O=C(O)CCCCCCCC(=O)O`, the inhibition is 5.5%.
The result for `CC1(NCC(O)COc2cccc3[nH]ccc23)CCC(C(C)(C)NC(=O)CBr)CC1` (stereo not given) reads 5.45%; that for `CNc1ncnc2c1ncn2[C@H]1C[C@H](OP(=O)(O)O)[C@@H](COP(=O)(O)O)O1`, 1.24%.
For the compound `CC#CCOC(=O)c1c(C)nc2sc3c(c2c1N)CCC(O)C3` (stereo not given), the inhibition was 11.7%.
The result for `OCc1ccc(-c2nn(Cc3ccccc3)c3ccccc23)o1` reads 3.81%; that for `CC(=O)O[C@H]1C(=O)[C@@]2(C)C([C@H](OC(=O)c3ccccc3)[C@]3(O)C[C@H](OC(=O)[C@H](O)[C@@H](NC(=O)c4ccccc4)c4ccccc4)C(C)=C1C3(C)C)[C@]1(OC(C)=O)CO[C@@H]1C[C@@H]2O` (stereo not given in full), 8.47%.
As to `Nc1ncnc2c1ncn2[C@@H]1O[C@H](CO)[C@H](O)C1O` (stereo not given in full), the inhibition is 5.53%.
Take `C[C@H]1CC2C3CCC4=CC(=O)C=C[C@]4(C)[C@@]3(Cl)[C@@H](O)C[C@]2(C)[C@@]1(O)C(=O)CO` (stereo not given in full): the inhibition is -2.71%.
`O=c1onc2n1-c1cc(Br)ccc1OC2`: the inhibition was -0.03%.
As to `Cc1ccc(S(=O)(=O)N[C@@H](Cc2ccccc2)C(=O)CCl)cc1`, the inhibition was -2.77%.
Turning to `CNc1ncnc2c1ncn2[C@@H]1O[C@H](CO)[C@H](O)C1O` (stereo not given in full), the inhibition was 7.79%.
Consider `C[C@](N)(Cc1ccc(O)c(O)c1)C(=O)O`, for which the inhibition was 5.26%.
With `CN1C(=O)CC[C@H]1c1cccnc1`, the inhibition is 4.07%.
Take `C=CCN1CCc2c(cc(O)c(O)c2Cl)C(c2ccccc2)C1` (stereo not given): the inhibition is -7.02%.
For `CCN(CC)C(C)C(=O)N1c2ccccc2Sc2ccccc21` (stereo not given), the inhibition was 40.1%.
For `CN(C)S(=O)(=O)c1ccc2c(c1)/C(=C/c1cc3c([nH]1)CCCC3)C(=O)N2`, the inhibition was 4.39%.
For `Cc1scc2c1N(C(=O)CN1CCN(C)CC1)c1ccccc1NC2=O`, the inhibition was -1.6%.
Consider `N#C/C(=C\c1ccc(O)c(O)c1)C(=O)NCCCNC(=O)/C(C#N)=C/c1ccc(O)c(O)c1`, for which the inhibition was 1.37%.
Regarding `CCOC(=O)C(C)(C)Oc1ccc(Cl)cc1`, the inhibition is -6.65%.
`NC1(C(=O)O)CC1`: the inhibition was 5.31%.
Regarding `N[C@@H](COP(=O)(O)O)C(=O)O`, the inhibition is 2.62%.
On to `O=C1N=C(O)CN1/N=C/c1ccc(-c2ccc([N+](=O)[O-])cc2)o1`, for which the inhibition is 4.87%.
`CO/N=C(\C(=O)N[C@@H]1C(=O)N2C(C(=O)O)=C(COC(C)=O)CS[C@H]12)c1csc(N)n1` (stereo in doubt): the inhibition was 6.36%.

The inhibition is the change of the read-out against control, counted positive when it falls.
